High-throughput results (PubChem BioAssay)
The list is not random: actives were taken first. Their share in the collection is about 4.1%.
DAX1 inh-1 – inhibitors of DAX1 repression of SF-1 activated StAR promoter. HEK293T StAR-luciferase reporter, SF-1/DAX-1 repression relief. inhibition, % at 6.8 µM. 370,000 compounds, 1.1% hits;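 active = inhibition above the mean over all tested compounds plus 3 SD, cut at about 3.6% in these data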;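 note: 0% = DAX-1 cells with DMSO and 100% = cells lacking DAX-1 with DMSO; higher inhibition means more luminescence from relief of DAX-1 repression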
ssDAF12 agonist – activates DAF-12 receptor from parasite S. stercoralis | 370,000 compounds, 1% hits | HEK293 ssDAF-12/GRIP1 lit1-tk-luc reporter, luminescence; % of 3 µM dafachronic acid response | activation, % at 6.8 µM;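 active = activation above the mean over all tested compounds plus 3 SD, cut at about 0.9% in these data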;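 note: 0% = DMSO-only wells and 100% = 3 µM delta7-dafachronic acid wells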
hgDAF12 agonist – hgDAF-12 agonism, primary luciferase screen | HEK293 GAL4-hgDAF12 UAS-luciferase reporter, agonist luminescence; normalized to butyrate control | activation, % at 6.8 µM | 370,000 compounds, 1.8% hits | AID 687014;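 active = activation above a cutoff set at the mean of all screened compounds plus 3 SD, cut at about 10% in these data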;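 note: 0% = DMSO wells and 100% = sodium butyrate wells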
hcDAF-12 act – activates DAF-12 receptor from parasite H. contortus | HEK293 hcDAF-12 lit1-tk-luc reporter, luminescence; 0% DMSO, 100% Δ7-dafachronic acid | activation, % at 6.8 µM | 370,000 compounds, 1.4% hits | AID 652067;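 active = activation above the mean of all tested compounds plus 3 SD, cut at about 5.5% in these data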;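 note: 100% = response to 3 µM Δ7-dafachronic acid high control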
DAX1 inh-2 – inhibitors of human orphan nuclear receptor DAX1 (NR0B1); P51843; HEK293 Gal4-DAX1 luciferase reporter, luminescence; inhibition, % at 6.75 µM; 340,000 compounds, 0.99% hits;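 active = inhibition above the mean over all tested compounds plus 3 SD, cut at about 4.2% in these data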;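 note: 0% = DAX1-transfected cells with DMSO and 100% = empty-vector control cells with DMSO; inhibition shows as a rise in luminescence from relieved DAX1 repression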
Target sequence (P51843 207-470 limits assumed): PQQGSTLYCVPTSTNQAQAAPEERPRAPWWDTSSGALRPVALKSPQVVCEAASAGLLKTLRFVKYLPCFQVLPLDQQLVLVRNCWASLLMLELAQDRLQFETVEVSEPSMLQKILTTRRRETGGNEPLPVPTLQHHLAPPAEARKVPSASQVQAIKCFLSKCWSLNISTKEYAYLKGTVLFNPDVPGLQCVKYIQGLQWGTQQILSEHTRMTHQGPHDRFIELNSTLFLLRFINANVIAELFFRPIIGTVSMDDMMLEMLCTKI
Numbers without * were called inactive; · = no result shown.

SMILES | DAX1 inh-1 | ssDAF12 agonist | hgDAF12 agonist | hcDAF-12 act | DAX1 inh-2
CC(=O)c1sc(NC(=O)c2ccc(Cn3cc(Br)cn3)o2)nc1C | 1 | -1 | -1 | -1 | 0
Cn1c(O)c(C2=c3ccccc3=NC2=O)[nH]c1=S | 0 | 1.2* | 1 | 5 | 1
O=C(COc1ncnc2ccccc12)c1ccc(Cl)cc1 | 2 | -1 | 11* | 1 | 0
C#CCNC(=O)C[C@H]1C[C@@]2(C(=O)OC)C(=C[C@H](C(C)(C)C)O[C@@H]2C)N(Cc2ccc(Cl)cc2Cl)C1=O | 0 | -1 | -1 | -3 | ·
CCC(CC)C(=O)Nc1cccc(C(=O)NCCc2ccccc2)c1 | 1 | -1 | 8 | 2 | 1
CCOc1ncccc1C(=O)OCC(=O)c1ccccc1Br | 0 | 1.2* | -1 | -2 | 2
O=C(NC1CCS(=O)(=O)C1)/C(=C/c1ccc(Cl)cc1)NC(=O)c1ccccc1 (stereo unspecified) | -1 | -1 | 1 | 1 | 4.8*
Cc1cccc(NC(=O)c2cnc3scc(C)n3c2=O)c1 | 2 | -1 | 6 | 5 | 2
Cc1ccnc(NC(=O)c2cc3ccccc3oc2=O)c1 | 3 | 0 | 11* | 2 | 3
O=S1(=O)CC2c3ccc(F)cc3CN2CN1C1CCCC1 (stereo unspecified) | 0 | 1.0* | -1 | 1 | ·
COC(=O)c1ccc(NC(=O)C2CC3CCC2C3)cc1 (stereo unspecified) | 1 | -1 | 7 | 0 | 2
Cc1cccnc1NC(=O)C1COc2ccccc2O1 (stereo unspecified) | 1 | 1.4* | 3 | 1 | -1
c1cncc(CNc2cccc(-c3nc4ccccc4[nH]3)c2)c1 | 1 | -1 | 11* | 4 | -1
C/C(=N/NC(=O)c1cccs1)c1cccc(NC(=O)C2CC2)c1 | 4.2* | 0 | 13* | 5 | 1
O=C1OCC2=C1C(c1ccccc1)CC(=O)N2c1ccc(F)cc1 (stereo unspecified) | 1 | -1 | 12* | -1 | 0
Cc1ccc(Nc2nc(-c3ccc(O)c(O)c3)cs2)nc1 | -1 | -2 | -1 | -1 | ·
CCOC(=O)c1ccc2ncc(-c3ccccc3)nc2c1 | 4.3* | -1 | 4 | 0 | 2
CCOC(=O)[C@]12CCCCC/C=C\1N(Cc1ccc(OC)cc1)C(=O)[C@H]2CC(=O)N1CCN(C(=O)C2CC2)CC1 | 0 | -1 | -1 | -3 | ·
COc1ccc(-c2csc(NC(=O)C3=COCCO3)n2)c(OC)c1 | 3.9* | 0 | 5 | 0 | 0
CCOC(=O)C1=CCN(S(=O)(=O)c2cccc(Cl)c2)C1c1ccc(Cl)cc1 (stereo unspecified) | -1 | -1 | -2 | -1 | ·
CCC1CCCCN1CCCNC(=O)c1ccc(N2CCCC2=O)cc1 (stereo unspecified) | -1 | -1 | 0 | 1 | 1
COc1ccccc1/C=C/C(=O)NC(=S)Nc1ccccn1 | 1 | 1.4* | 5 | 3 | 2
CCOc1ccc2nc(-c3ccccc3)[nH]c2c1 | 0 | 0 | 12* | 5 | -2
Clc1cccc(CNC2CCC23CCCCC3)c1 (stereo unspecified) | · | -1 | 3 | -1 | ·
COc1ccc(CNc2ccc3c(c2)nc(C)n3C)cc1 | 2 | -1 | 6 | 3 | 0
SMILES | DAX1 inh-1 | ssDAF12 agonist | hgDAF12 agonist | hcDAF-12 act | DAX1 inh-2
COc1ccc(OCc2cc(-c3ccc(Cl)cc3)no2)cc1 | 0 | 0 | 1 | -1 | 1
Cc1ccccc1C(=O)Oc1ccc2ccc(O)cc2c1 | 1 | -1 | 10* | 2 | 4.7*
COc1ccc(Cc2nc3ccc(C(=O)NCc4cccc(C)n4)cc3o2)cc1OC | 0 | -1 | 1 | -2 | -1
Cc1cc(NC(=O)CSCC(=O)Nc2nc3ccc(F)cc3s2)no1 | 1 | 0 | 2 | 5.7* | 0
CCOC(=O)COn1c(=O)c(-c2cccs2)[n+]([O-])c2ccccc21 | 0 | -1 | 2 | 0 | 0
Oc1cccc(N2CCN(c3cccc(O)c3)CC2)c1 | 1 | 0.9* | 9 | 2 | ·
Oc1[nH]c2ccccc2c1N=Nc1ccccc1Cl | 2 | 2.5* | 7 | 4 | 3
Cc1ccccc1OCC(=O)Nc1ccc2c(c1)OCO2 | 1 | -1 | 6 | 1 | 3
O=C(Nc1ccccc1O)c1ccc2c(c1)C(=O)N(N1C(=O)c3ccccc3C1=O)C2=O | 1 | 1.3* | 2 | 5.9* | 0
COc1ccc(C2/C(=C(\O)c3cccc(OC)c3)C(=O)C(=O)N2c2ccccn2)cc1 (stereo unspecified) | -1 | -1 | 1 | -1 | 6.8*
O=C(Nc1nccs1)c1ccc(Cl)nc1 | 0 | 0 | 3 | 5.9* | -1
COc1ccc(/C=C2\CC3(OC(=O)c4ccco4)CCCN2C3)cc1 (stereo unspecified) | 1 | -1 | -3 | 1 | ·
Cc1ccc(C(=O)Oc2ccc(/C=C3\C(=N)N4N=C(N5CCOCC5)SC4=NC3=O)cc2)cc1 | 0 | -1 | 12* | 2 | 1
Cc1ccc(-n2c(N)c(C#N)c(-c3ccccc3)c(C#N)c2=O)cc1 | -1 | -1 | -1 | 0 | 1
C[C@H]1C2CC(OC(=O)Nc3ccc(C(F)(F)F)cc3)C(C2)[C@H]2CCCCN21 (stereo partly specified) | 1 | -1 | 0 | -1 | ·
Cc1nc(-c2ccc3c(c2)OCO3)cs1 | 0 | 0 | 3 | 5 | 0
Cn1c(-c2ccsc2)c(-c2cccs2)c2cc(-c3ccc4cc[nH]c4c3)ccc21 | 0 | -1 | 1 | 0 | 2
CC1CCc2c(C(=O)Nc3nccs3)csc2C1 (stereo unspecified) | 0 | -1 | 8 | 0 | -1
COc1ccc(C(C)c2cn(C)c3ccccc23)cc1 (stereo unspecified) | -1 | 0 | 0 | 2 | ·
CC(C)(C)n1nc(C2CC2)c(Br)c1NC(=O)c1ccccc1Cl | 1 | -1 | 1 | -1 | ·
CCOC(=O)c1cccc(NC(=O)c2ccccc2C)c1 | 0 | -2 | 11* | 1 | -1
Cc1ccc(-n2ncc3c(SCC(N)=O)ncnc32)cc1C | 2 | 0 | 8 | 5 | 4.3*
O=C(O)C(Cc1ccccc1)N1C(=O)c2ccccc2C1=O (stereo unspecified) | 0 | -1 | -2 | 0 | -2
Cc1ccccc1CNC(=O)C1CCC(CNS(=O)(=O)c2cccc3cccnc23)CC1 (stereo unspecified) | -1 | -1 | 1 | -2 | ·
